Screening results (PubChem)
ARNT-TACC3 inh = disrupts binding between human ARNT and TACC3; inhibition, % at 9.99 µM; AID 623870; Q9Y6A5; actives 0.66% (n = 390,000); AlphaScreen His-ARNT PAS-B/GST-TACC3 binding, luminescence; TACC3 fragment carries E629A point mutation;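 active = mean inhibition of replicates at least 50% and at least half of replicates each reaching 50%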
Cardio protect = modulators protecting cardiomyocytes from myocardial damage; actives 0.63% (n = 360,000); protection from H2O2 cell death, % at 20 µM; H9c2 cardiomyocytes, H2O2 injury protection, ATPLite, 2 h;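 active = compounds giving at least 50% protection of heart cells from peroxide-induced death in the single-dose screen, raw or plate-pattern-corrected value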
Vif inh = blocks HIV Vif function; HEK293T cells, Vif self-association by quenched fluorescence, imaging, 24 h; inhibition, % at 7.49 µM; AID 602346; actives 0.35% (n = 340,000); in the data active = inhibition above about 50%, passing the limit was not always enough
aDG glyco up = increases alpha dystroglycan glycosylation; Pro5-aDG cells, alpha-DG glycosylation AlphaScreen (IIH6); 0% Pro5, 100% B10-LARGE cell signal; activation, % at 10 µM; actives 0.22% (n = 360,000);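 active = activation of at least 8% versus controls, or a plate z-score of at least 8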;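 also: Pro5 are CHO cells carrying HIG-tagged alpha-DG that lacks glycosylation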
Glyco luc inh = N-linked glycosylation inhibition. reporter increase, % at 12.5 µM. D54 ERlucT glycosylation luciferase reporter, 24 h; percent of 100 nM tunicamycin response. actives 0.23% (n = 360,000);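 active = mean luciferase reporter signal, scaled so untreated is 0 and the glycosylation-blocking control 100, at or above a set limit in every replicate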;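 also: luciferase carries N-glycosylation sites so blocking glycosylation raises the light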
Large screens that a line does not name were inactive. Most compounds without a hit are left out; they make up all but 1.7% or so of the library.

CC(C)Oc1cccc(C(=O)NC(=S)Nc2cccc(NC(=O)c3ccccc3Cl)c2)c1	ARNT-TACC3 inh 49
C[C@H](CO)N1C[C@H](C)[C@@H](CN(C)C(=O)NC2CCCCC2)OCCCC[C@H](C)Oc2ccc(NC(=O)CCCN(C)C)cc2C1=O	none (no result: Cardio protect, Vif inh, aDG glyco up, Glyco luc inh)
COc1ccc(/C=N/NC(=O)C2C(=O)NCC2c2ccccc2)c(OC)c1 (configuration not stated)	none (no result: ARNT-TACC3 inh)
COc1cc(C(=O)NCCCNc2nc3cc(C)cc(C)c3cc2C#N)cc(OC)c1OC	Cardio protect 81
C[C@H](CO)N1C[C@H](C)[C@H](CN(C)C(=O)CN(C)C)Oc2ncc(-c3ccccc3F)cc2C1=O	none (no result: Cardio protect, Vif inh, aDG glyco up, Glyco luc inh)
Cc1ccc(NC(=O)CSc2nnc(C)n2-c2ccccc2)cc1	none
COc1c(Br)cc(Br)cc1/C=N/NC(=O)c1ccncc1	none
CC1(C(=O)NS(=O)(=O)c2cccc(F)c2)CCN1C(=O)c1ccco1 (configuration not stated)	none (no result: ARNT-TACC3 inh)
CN(/N=C/c1ccc(-c2ccc([N+](=O)[O-])cc2)o1)c1ccccc1	none (no result: Vif inh)
CC1(C(=O)NS(=O)(=O)c2cccc(OC(F)F)c2)CCN1C(=O)c1ccco1 (configuration not stated)	Vif inh 59 (no result: ARNT-TACC3 inh)
CC(=O)N/N=C/c1cc(C(C)C)cc(/C=N/NC(C)=O)c1O	ARNT-TACC3 inh 72
CC1CN(S(=O)(=O)c2cccc(C(=O)N3CCC(C(N)=O)CC3)c2)CC(C)O1 (configuration not stated)	Vif inh 53
CN(C)C(=O)C[C@H]1C[C@H]2c3cc(NC(=O)Nc4ccccc4)ccc3O[C@H]2[C@H](CO)O1	none (no result: Cardio protect, Vif inh, aDG glyco up, Glyco luc inh)
Cc1ccc(-c2nn3c(C)nnc3c3ccccc23)cc1S(=O)(=O)NCc1ccccc1	Vif inh 87
CC(C)Oc1ccc(CN2CCC2(C)C(=O)Nc2ccc(Cl)c(Cl)c2)cc1 (configuration not stated)	Vif inh 58 (no result: ARNT-TACC3 inh)
CCc1ccc(O)c(CNCCNCc2cc(CC)ccc2O)c1	none
CCC(=O)N(C)C[C@@H]1Oc2cc(-c3ccccc3)ccc2S(=O)(=O)N([C@H](C)CO)C[C@@H]1C	none (no result: Cardio protect, Vif inh, aDG glyco up, Glyco luc inh)
CCOc1cc2[nH]c(=O)n(CCCCC(=O)NC3CCCCCC3)c(=O)c2cc1OCC	none
O=C(Nc1nnc(C2=COCCO2)o1)c1ccc(Br)cc1	none
COCCNC(=O)c1nn2c(C(F)(F)F)cc(-c3ccccc3)nc2c1Cl	Vif inh 105.9
COc1cc2cc3c(N)c(C(=O)NCc4ccco4)sc3nc2cc1OC	Cardio protect 58.3
O=[N+]([O-])c1cc(Cc2ccccc2)cc(C=Nc2ccc(N3CCOCC3)cc2)c1O	Cardio protect 85.5
Cc1ccccc1S(=O)(=O)Nc1nc2ccccc2nc1NCCO	Vif inh 52
O=C(COc1ccc(F)cc1Cl)Nc1nc(-c2ccccn2)cs1	ARNT-TACC3 inh 48.2, Cardio protect 61.4
CN(C)S(=O)(=O)c1ccc(N2CCCC2)c(C(=O)Nc2ccccc2)c1	Glyco luc inh 46
Cc1cc(S(=O)(=O)N2CCOCC2)ccc1OCC(=O)N1CCCC1	Vif inh 64.6
C[C@H](CO)N1C[C@H](C)[C@H](CN(C)C(=O)Nc2ccc(F)cc2)Oc2ccc(NC(=O)Nc3ccc(F)cc3)cc2C1=O	none (no result: Cardio protect, Vif inh, aDG glyco up, Glyco luc inh)
N#C/C(=C\c1ccc(O)c(O)c1)C(=O)Nc1ccccc1	Cardio protect 55.4, Vif inh inconclusive
C[C@H]1CN([C@@H](C)CO)C(=O)Cc2cc(NC(=O)Cc3ccccc3)ccc2O[C@@H]1CN(C)C	none (no result: Cardio protect, Vif inh, aDG glyco up, Glyco luc inh)
C[C@H]1CN([C@@H](C)CO)C(=O)c2cccc(NS(=O)(=O)c3cn(C)cn3)c2O[C@@H]1CN(C)S(=O)(=O)c1ccc(Cl)cc1	none (no result: Cardio protect, Vif inh, aDG glyco up, Glyco luc inh)
O=S(=O)(Nc1cccc2cccnc12)c1ccc(S(=O)(=O)N2CCCC2)cc1	ARNT-TACC3 inh 67.0
CCc1ccc(CNC(=O)Cc2ccc(NC(=O)C3=C(C)OCCS3)cc2)cc1	Glyco luc inh 30.9
Cc1nc(OCc2ccccc2)c2ccccc2n1	Cardio protect 51 (no result: Vif inh)
Cc1nc(NC(=O)C(C)Oc2cccc(Cl)c2)sc1C(=O)N(C)C (configuration not stated)	Vif inh 52
O=C(CCc1ccccc1)Nc1ccccc1	Vif inh 55
O=c1[nH]c(NCc2ccccc2)nc2c1CCCC2	Cardio protect 53.3 (no result: ARNT-TACC3 inh)
C[C@@H]1CCCCO[C@H](CN(C)CC2CC2)[C@H](C)CN([C@@H](C)CO)C(=O)c2cc(NC(=O)Nc3ccc4c(c3)OCO4)ccc2O1	none (no result: Cardio protect, Vif inh, aDG glyco up, Glyco luc inh)
C[C@@H]1CCCCO[C@H](CN(C)C(=O)c2ccncc2)[C@H](C)CN([C@H](C)CO)C(=O)c2cc(NS(=O)(=O)c3ccc(F)cc3)ccc2O1	none (no result: Cardio protect, Vif inh, aDG glyco up, Glyco luc inh)
Cc1c(OCC(=O)NCCN2CCOCC2)ccc2c3c(c(=O)oc12)CCC3	none
